According to PubChem BioAssay (Tox21):
Records with an inconclusive call do not appear. A call without a number means that no potency is given here. Activity calls are given as the source filed them. Calls follow the shape of the dose curve; as a rule, active = well fitted cell-killing curve with a large enough effect in the repeat runs; inconclusive = weak or mixed curves; inactive = flat fitted curve, though single readings scatter.

Assay: qHTS RealTime-Glo MT Cell Viability Assay in HepG2 cells - 32 hour (AID 1224877); also: nearly all actives have a fitted effect of over 55% in size
Settings: RealTime-Glo luminescence; series mostly up to 76.8 µM
Source text: U.S. Tox21 Program National Center for Advancing Translational Sciences [NCATS] NIH Chemical Genomics Center [NCGC] U.S. Environmental Protection Agency [EPA] National Institutes of Environmental Health Sciences [NIEHS] National Toxicology Program [NTP] U.S. Food and Drug Administration [FDA] Tox21 Assay Overview: Measure of cell viability is critical in the cell-base assay. Analysis of cell viability is necessary for the characterization of cell responses to cytotoxic drugs and environmental stress. A RealTime-Glo MT Cell Viability Assay to monitor cell viability in real time of continues cell culture during 40 hours of compound treatment was used to screen Tox21 10K library compounds in HepG2 cells. The RealTime-Glo MT Cell Viability Assay is a nonlytic, homogeneous, bioluminescent method to measure cell viability in real time using a simple, plate-based method. The assay involves adding NanoLuc luciferase and a cell-permeant prosubstrate to cells in culture. Viable cells reduce the proprietary prosubstrate to generate a substrate for NanoLuc luciferase. This substrate diffuses from cells into the surrounding culture medium, where it is rapidly used by the NanoLuc Enzyme to produce a luminescent signal. The signal correlates with the number of viable cells, making the assay well suited for cytotoxicity studies.
Tox21 Assay Protocol Summary: The mixture of HepG2 cell suspension and reagents were dispensed at 600cells/6 ul/well in 1536-well tissue culture treated black solid bottom plates using a Multidrop dispenser. After the assay plates were incubated at a 37 C/5% CO2 incubator for 5 hours, 23 nL of compounds dissolved in DMSO, positive and negative controls was transferred to the assay plate by a pintool work station. The plates were incubated at 37 C for 40 hours. The luminescence intensity were measured at 0h, 8h, 16h, 24h, 32h and 40h time points using ViewLux plate reader during compound treatment.
Potency is read from the fitted curve at half-maximal effect.

| Structure (SMILES) | Potency |
| --- | --- |
| CC(C)NCC(O)c1cc(O)cc(O)c1 (stereo not given) | inactive |
| CC(C)NCC(O)COc1ccc(CC(N)=O)cc1 (stereo not given) | inactive |
| CCCCCCCCCC(=O)OCC | inactive |
| CCCCCOC(=O)c1ccc(O)cc1 | inactive |
| COc1ccc(C(C)=O)cc1 | inactive |
| O=C1CCCCCO1 | inactive |
| CCCCOc1ccc(CC(=O)NO)cc1 | inactive |
| Cc1ccc(C(=O)C(C)CN2CCCCC2)cc1 (stereo not given) | inactive |
| CCCCCCOC(=O)CCC | inactive |
| NC(N)=NN=C(/C=C/c1ccc([N+](=O)[O-])o1)/C=C/c1ccc([N+](=O)[O-])o1 | 1.51 µM (active) |
| CCc1nn(C2CCCCC2)c2cc(C3(C#N)CCC(C(=O)O)CC3)ccc12 (stereo not given) | inactive |
| CCCCOc1cc(C(=O)OCCN(CC)CC)ccc1N | inactive |
| C[C@H](CCC(=O)O)[C@H]1CC[C@H]2[C@@H]3[C@H](O)C[C@@H]4C[C@H](O)CC[C@]4(C)[C@H]3CC[C@]12C | inactive |
| COC(Cc1ccccc1)OC | inactive |
| CCN(CC)C(C)=O | inactive |
| CC1CCc2cc(F)cc3c(=O)c(C(=O)O)cn1c23 (stereo not given) | inactive |
| Cc1cccc(Oc2ccccc2)c1 | inactive |
| CC(CN)CCCN (stereo not given) | inactive |
| COc1ccc([C@@H]2Sc3ccccc3N(CCN(C)C)C(=O)[C@@H]2OC(C)=O)cc1 | inactive |
| CC(C)c1ccc2c(C(C)C)cc(C(C)C)c(S(=O)(=O)O)c2c1 | inactive |

| Structure (SMILES) | Potency |
| --- | --- |
| O=[N+]([O-])c1cccc(Cl)c1Cl | inactive |
| OCCC1CCCCN1 (stereo not given) | inactive |
| O=C1[C@H](CC[C@H](O)c2ccc(F)cc2)[C@@H](c2ccc(O)cc2)N1c1ccc(F)cc1 | inactive |
| Cc1cc(C)c(S(=O)(=O)O)cc1N=Nc1cc(S(=O)(=O)O)c2ccccc2c1O | inactive |
| CCCCCCCCCO | inactive |
| O=C(O)Cc1cc(I)c(Oc2ccc(O)c(I)c2)c(I)c1 | inactive |
| C=CC(=O)OCC(C)OCC(C)OCC(C)OC(=O)C=C (stereo not given) | 54.9 µM (active) |
| CN1CCC(=C2c3ccccc3C=Cc3ccccc32)CC1 | inactive |
| CC(=O)OCCc1ccccc1 | inactive |
| O=C(Cl)c1ccc([N+](=O)[O-])cc1 | inactive |
| Cc1ccccc1N=Nc1ccc(N=Nc2c(O)ccc3ccccc23)c(C)c1 | inactive |
| C=CC[N+]1([C@H]2C[C@H]3[C@@H]4CC[C@H]5C[C@H](OC(C)=O)[C@@H](N6CCCCC6)C[C@]5(C)[C@H]4CC[C@]3(C)[C@H]2OC(=O)CC)CCCCC1 | inactive |
| CCOC(=S)SSC(=S)OCC | inactive |
| CC(C)c1cccc(C(C)C)c1NC(=O)NS(=O)(=O)c1cc(C(C)(C)O)co1 | inactive |
| CN(C)CC/C=C1\c2ccccc2COc2ccccc21 | inactive |
| CCN1CCC[C@H]1CNC(=O)c1c(OC)ccc(Br)c1OC | inactive |
| NC1CCN(c2nc3c(cc2F)c(=O)c(C(=O)O)cn3-c2ccc(F)cc2F)C1 (stereo not given) | inactive |
| CCOc1ccc2[nH]cc(C(=O)NCc3ccccc3)c(=O)c2n1 | inactive |
| Cc1cc(CC(=O)O)c(C)n1-c1ccc(Cl)cc1 | inactive |
| CCCCCCCC/C=C\CCCCCCCC(N)=O | inactive |
